# The whole screen tested about 76,000 compounds, of which about 1,900 (2.5%) were called active. Entries that show only a call come without a potency. About 5% were inconclusive and are not listed. The call rests on the fitted dose curve; in most records, active means well fitted inhibition curve with a large enough effect; inconclusive means small, poorly fitted or top-dose-only effect; inactive means flat fitted curve, though single readings scatter. Only a selection was taken, and actives are over-represented in it overall.
# Molecular target: Luciferin 4-monooxygenase (Photinus pyralis) (UniProt P08659)
# Sequence (P08659 whole entry, looked up): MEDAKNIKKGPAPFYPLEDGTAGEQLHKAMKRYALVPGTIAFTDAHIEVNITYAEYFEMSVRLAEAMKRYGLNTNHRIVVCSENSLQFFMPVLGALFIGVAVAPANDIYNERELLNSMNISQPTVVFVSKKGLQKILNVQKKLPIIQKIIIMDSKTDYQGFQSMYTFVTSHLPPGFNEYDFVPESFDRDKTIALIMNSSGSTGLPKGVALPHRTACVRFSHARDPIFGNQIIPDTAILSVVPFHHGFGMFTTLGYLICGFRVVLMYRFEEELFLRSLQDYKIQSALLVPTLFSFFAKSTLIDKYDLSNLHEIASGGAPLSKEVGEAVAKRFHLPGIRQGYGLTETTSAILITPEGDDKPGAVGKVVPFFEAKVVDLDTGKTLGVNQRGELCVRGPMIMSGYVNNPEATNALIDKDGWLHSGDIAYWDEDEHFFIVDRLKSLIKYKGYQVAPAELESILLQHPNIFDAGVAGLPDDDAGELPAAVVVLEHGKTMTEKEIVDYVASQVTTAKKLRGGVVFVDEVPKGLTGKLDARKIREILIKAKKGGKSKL
# Test: Firefly luciferase inhibition profiling of diverse chemical library using quantitative high-throughput screening; further: nearly all actives have a fitted effect of over 65% in size
# Conditions: purified P. pyralis luciferase, luminescence, biochemical; series mostly up to 115 µM
# In short: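 Inhibitors were tested against purified firefly luciferase in a biochemical, low-substrate format (both substrates at 10uM) and luminescence measured with a CCD imager.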
# Potency means the concentration at half of the fitted maximal effect.
row,Structure (SMILES),Potency
1,CC(C)CNC(=O)N1CCCC(c2noc(COc3ccccc3F)n2)C1 (stereo not drawn),inactive
2,COc1cc(F)ccc1-c1ccnc2nc(C(C)C)nn12,inactive
3,O=C(NCC1CC1)C1CCN(C(=O)c2ncn3c2COC(c2ccccc2)C3)CC1 (stereo not drawn),10 µM (active)
4,Cc1ccc(C(=O)N2CC(N(Cc3cccnc3)CC(C)C)C2)s1,inactive
5,COCCc1noc(-c2ccc(NC(C)c3ncccc3C)nc2)n1 (stereo not drawn),31.6 µM (active)
6,COc1ccccc1CN1CCN(C(=O)CCC[C@H]2NC[C@@H]3C[C@H]2CN(Cc2ccccc2)C3)CC1,inactive
7,CN1CCCN(c2ccc(C(=O)N3CCC(N4CCOCC4)CC3)cn2)CC1,inactive
8,COCc1nncn1C1CCN(C(=O)c2ccccc2F)CC1,inactive
9,CN1CCN(C2CCOC3(CCN(C(=O)c4cccc5[nH]ccc45)CC3)C2)CC1 (stereo not drawn),inactive
10,COc1ccc(CN2CCC3(CC2)CC(=O)c2ccc(Cl)cc2O3)cc1,inactive
11,COc1ccc(NC(=O)CCC2CCN(S(=O)(=O)c3ccc(C)cc3)CC2)cc1F,inactive
12,Cc1ccc(C(=O)N2CCCC(c3nc(-c4ccccc4)no3)CCNC(=O)CC2)cn1 (stereo not drawn),28.2 µM (active)
13,CN(C)c1ccc(CN2CCC3(CC(Cc4ccccc4)=NO3)C2)cc1 (stereo not drawn),inactive
14,CCN1c2cc(C(=O)Nc3ccc(SC)cc3)ccc2C(=O)N2CCCCCC21 (stereo not drawn),inactive
15,Cc1ccc(C(=O)N2CCC(c3nn(-c4ccccc4)c(=O)[nH]3)CC2)cc1,inactive
16,C[C@H]1CN(C(=O)Nc2cc(F)cc(F)c2)C[C@@H]1c1nc(-c2ccncc2)no1,inactive
17,COc1ccc(C(=O)N2CCC3(CC2)CC(OC)CCO3)cc1OC (stereo not drawn),inactive
18,O=C1c2cnc(-c3ccc(O)c(F)c3)nc2OCCN1Cc1ccccc1,22.4 µM (active)
19,COc1ccc(C2Cn3nnc(C(=O)N4CCN(C(=O)c5cccc(Cl)c5)CC4)c3CO2)cc1 (stereo not drawn),inactive
20,O=C(CC1CCCC1)N1CCC(c2nc(C3CCOCC3)no2)CC1,inactive
21,O=C(Nc1ccc(F)cc1)[C@@H]1C[C@@H](c2ccc(F)cc2)N([S+](=O)([O-])c2ccccc2)C1,inactive
22,CN1c2cc(C(=O)N3CCC(C(N)=O)CC3)ccc2C(=O)N2CCCCC21 (stereo not drawn),inactive
23,O=C(c1ccc(-c2ccc(N3CCCCC3)nc2)cc1)N1CCOCC1,35.5 µM (active)
24,O=C(NC1CC1)c1ccc2c(c1)C1(CCN(CC3CC3)C1)CN2Cc1ccccc1 (stereo not drawn),inactive
25,Cc1cc(NC(=O)c2ccc3c(c2)OCCN(CCC(F)(F)F)C3)ccc1F,inactive
26,CCN1c2cc(C(=O)Nc3ccc(F)c(Cl)c3)ccc2C(=O)N2CCCCC21 (stereo not drawn),inactive
27,COc1ccc(-c2ncc3c(n2)OCCN(CC2CC2)C3=O)cc1,1.26 µM (active)
28,CCn1nccc1C(=O)N1CCCC1c1cc(C)no1 (stereo not drawn),inactive
